Consider ten molecules from PubChem BioAssay (Tox21).

A short description of assay [1]: qHTS assay to identify small molecule antagonists of the glucocorticoid receptor (GR) signaling pathway - cell viability counter screen (AID 720693). Further: nearly all actives have a fitted effect of over 55% in size. Further: potency means the concentration at half of the fitted maximal effect. Conditions: GR-bla HeLa viability, CellTiter-Glo luminescence, 18 h, with 5 nM dexamethasone present; series mostly up to 58.5 µM. (In general: qHTS replaces the single test concentration by a dilution series.)
The nature of assay [2]: qHTS assay for identifying genotoxic compounds that show differential cytotoxicity against isogenic chicken DT40 cell lines with known DNA damage response pathways - wild type cell line (AID 743012). Further: nearly all actives have a fitted effect of over 60% in size. Further: potency means the concentration at half of the fitted maximal effect. Conditions: DT40 wild type chicken cells viability, CellTiter-Glo, 40 h; series mostly up to 68.4 µM. Summed up: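 Quantitative HTS on parental DT40 cells: 40 h compound treatment at 37 C/5% CO2, with viability then determined by CellTiter-Glo luminescence. Values serve as the DNA repair-proficient reference for differential cytotoxicity.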

A short description of assay [3]: qHTS assay for identifying genotoxic compounds that show differential cytotoxicity against isogenic chicken DT40 cell lines with known DNA damage response pathways - Rev3 mutant cell line (AID 743014). Further: nearly all actives have a fitted effect of over 55% in size. Further: potency means the concentration at half of the fitted maximal effect. The settings on record: chicken DT40 Rev3-/- viability, CellTiter-Glo, 40 h; series mostly up to 68.4 µM.
The nature of assay [4]: qHTS assay for identifying genotoxic compounds that show differential cytotoxicity against isogenic chicken DT40 cell lines with known DNA damage response pathways - Rad54/Ku70 mutant cell line (AID 743015). Further: nearly all actives have a fitted effect of over 60% in size. Further: potency means the concentration at half of the fitted maximal effect. The settings on record: DT40 Rad54/Ku70 mutant viability, CellTiter-Glo, 40 h; series mostly up to 66.8 µM.
Assay [5] can be described thus: qHTS assay to identify small molecule antagonists of the androgen receptor (AR) signaling pathway - cell viability counter screen (AID 743033; further: nearly all actives have a fitted effect of over 45% in size). Conditions: AR-bla HEK293 viability, CellTiter-Glo luminescence, 16 h; series mostly up to 58.5 µM.
The nature of assay [6]: qHTS assay to identify small molecule antagonists of the androgen receptor (AR) signaling pathway using the MDA cell line - cell viability counter screen (AID 743041; further: nearly all actives have a fitted effect of over 45% in size). The settings on record: MDA-kb2 viability, CellTiter-Fluor, 16 h, cells co-treated with R1881 androgen agonist; series mostly up to 70.3 µM. An outline of the steps: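 MDA-kb2 AR-luc cells (MMTV-luciferase, AR/GR responsive) treated with compounds plus R1881 agonist for 16 h at 37C. CellTiter-Fluor added at 15.5 h; fluorescence read after 30 min in the same wells.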

Assay [7] is described as follows: qHTS assay to identify small molecule antagonists of the thyroid receptor (TR) signaling pathway (AID 743065). Further: nearly all actives have a fitted effect of over 55% in size. Further: potency means the concentration at half of the fitted maximal effect. The settings on record: GH3.TRE-Luc, T3-stimulated luciferase inhibition, 23.5 h; series mostly up to 70.3 µM. Summed up:
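GH3.TRE-Luc rat pituitary cells (two TREs driving luciferase) were dosed with compound, then stimulated with 1 nM T3 (final) for 23.5 h at 37 C. ONE-Glo luminescence was the read-out, with CellTiter-Fluor fluorescence as the cytotoxicity counter-screen.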

In assay [8] the test system is thyroid hormone receptor (rat, GH3 cells). In words: qHTS assay to identify small molecule agonists of the thyroid receptor (TR) signaling pathway (AID 743066; calls by dose curve). Conditions: GH3.TRE-Luc cells, TR agonist luciferase, 24 h; series mostly up to 83.9 µM.
Assay [9] addresses Estrogen receptor (Homo sapiens) (UniProt P03372). Nature of the assay: qHTS assay to identify small molecule antagonists of the estrogen receptor alpha (ER-alpha) signaling pathway (AID 743069; active means well fitted curve in the direction sought with a large enough effect in the signal ratio in the repeat runs, not every such curve was filed as active; the % refers to the signal ratio). Conditions: HEK293 ER-alpha-UAS-bla, beta-lactamase ratio, antagonist mode; series mostly up to 69.4 µM. Summed up:
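HEK293 ER-alpha-UAS-bla GripTite cells, held overnight in 2% charcoal-stripped FBS, 5,000 cells/well, preincubated 4 h, then compound plus 17beta-estradiol for 18 h at 37C. Beta-lactamase read by LiveBLAzer B/G FRET substrate, 2 h at room temperature.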

Assay [10] can be described thus: qHTS assay to identify small molecule antagonists of the estrogen receptor alpha (ER-alpha) signaling pathway - cell viability counter screen (AID 743074; calls by dose curve;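 further: HEK293 cells carrying ER-alpha-UAS-bla reporter stimulated with 17beta-estradiol; nearly all actives have a fitted effect of over 45% in size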). The settings on record: ERalpha-bla HEK293 viability, CellTiter-Glo luminescence, 18 h; series mostly up to 69.4 µM.
The target of assay [11] is Estrogen receptor (Homo sapiens) (UniProt P03372). Nature of the assay: qHTS assay to identify small molecule agonists of the estrogen receptor alpha (ER-alpha) signaling pathway (AID 743075; calls by dose curve). The settings on record: HEK293 ER-alpha-UAS-bla, beta-lactamase FRET ratio, 18 h; series mostly up to 70.1 µM.
Sequence of Estrogen receptor (Homo sapiens) (P03372 whole entry, looked up): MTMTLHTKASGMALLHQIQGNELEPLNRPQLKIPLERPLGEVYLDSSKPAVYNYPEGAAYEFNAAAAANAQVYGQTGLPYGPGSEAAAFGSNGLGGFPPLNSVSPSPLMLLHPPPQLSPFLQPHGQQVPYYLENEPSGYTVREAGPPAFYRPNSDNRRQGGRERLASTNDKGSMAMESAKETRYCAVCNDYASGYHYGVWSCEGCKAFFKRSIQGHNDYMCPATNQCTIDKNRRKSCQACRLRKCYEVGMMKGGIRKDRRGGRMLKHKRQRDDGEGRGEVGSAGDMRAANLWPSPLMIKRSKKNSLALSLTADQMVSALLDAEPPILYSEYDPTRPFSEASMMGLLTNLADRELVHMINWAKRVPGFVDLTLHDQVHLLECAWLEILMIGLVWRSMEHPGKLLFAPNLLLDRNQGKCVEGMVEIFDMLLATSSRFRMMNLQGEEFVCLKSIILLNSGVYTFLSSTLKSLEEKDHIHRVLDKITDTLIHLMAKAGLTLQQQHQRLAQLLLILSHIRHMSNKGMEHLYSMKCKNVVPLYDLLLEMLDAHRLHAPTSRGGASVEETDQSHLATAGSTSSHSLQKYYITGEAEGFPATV
The target is the same in assay [12]. In words: qHTS assay to identify small molecule agonists of the estrogen receptor alpha (ER-alpha) signaling pathway using the BG1 cell line (AID 743079). Further: nearly all actives have a fitted effect of over 20% in size. Conditions: BG1Luc4E2 cells, ERE-luciferase agonist, 22 h; series mostly up to 70.3 µM.
Assay [13] in a line: qHTS assay to identify small molecule antagonists of the estrogen receptor alpha (ER-alpha) signaling pathway using the BG1 cell line (AID 743080; calls by dose curve;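 further: BG1 cells stimulated with 17beta-estradiol alongside compound; nearly all actives have a fitted effect of over 25% in size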). The settings on record: BG1Luc4E2 ERE-luciferase antagonist mode, luminescence; series mostly up to 70.3 µM. Summed up:
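Readout is ONE-Glo luminescence, taken 30 min at room temperature after reagent addition, preceded by a CellTiter-Fluor viability read; BG1-Luc-4E2 cells had received compound and 17beta-estradiol for 21.5 h at 37 C.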

Assay [14] can be described thus: qHTS assay to identify small molecule antagonists of the estrogen receptor alpha (ER-alpha) signaling pathway using the BG1 cell line - cell viability counter screen (AID 743081).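 Further: compound given together with 17beta-estradiol as the ER stimulus; nearly all actives have a fitted effect of over 45% in size.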 Conditions: BG1Luc4E2 viability, CellTiter-Fluor, 22 h; series mostly up to 70.3 µM.
A further assay deals with Aromatase (Homo sapiens) (UniProt P11511). In words: qHTS assay to identify aromatase inhibitors (AID 743083). Further: nearly all actives have a fitted effect of over 55% in size. Conditions: MCF-7 aro ERE, testosterone-driven ERE luciferase, 24 h; series mostly up to 70.3 µM.
Sequence of Aromatase (Homo sapiens) (P11511 whole entry, looked up): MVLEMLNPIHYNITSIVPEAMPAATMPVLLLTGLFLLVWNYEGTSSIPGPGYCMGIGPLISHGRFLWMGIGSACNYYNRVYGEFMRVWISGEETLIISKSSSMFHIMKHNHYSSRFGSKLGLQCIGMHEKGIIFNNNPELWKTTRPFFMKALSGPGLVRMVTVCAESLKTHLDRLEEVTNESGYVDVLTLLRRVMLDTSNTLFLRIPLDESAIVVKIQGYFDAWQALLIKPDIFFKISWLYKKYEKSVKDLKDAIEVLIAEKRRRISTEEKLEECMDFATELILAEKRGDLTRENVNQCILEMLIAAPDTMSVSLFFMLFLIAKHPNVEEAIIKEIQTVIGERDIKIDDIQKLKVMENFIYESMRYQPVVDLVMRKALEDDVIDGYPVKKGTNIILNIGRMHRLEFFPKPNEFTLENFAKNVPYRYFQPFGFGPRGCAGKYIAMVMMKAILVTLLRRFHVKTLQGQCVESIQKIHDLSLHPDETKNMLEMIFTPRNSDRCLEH
Assay [15] in a line: qHTS assay to identify small molecule antagonists of the thyroid receptor (TR) signaling pathway - cell viability counter screen (AID 743064). Further: nearly all actives have a fitted effect of over 50% in size. Conditions: GH3.TRE-Luc viability, CellTiter-Fluor, 24 h; series mostly up to 70.3 µM. Summed up:
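Fluorescence from CellTiter-Fluor, added after 23.5 h exposure at 37 °C, reported viability of GH3.TRE-Luc cells co-treated with compound and 1 nM T3. Measured in the same wells as the luciferase TR readout.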

In assay [16] the target is Androgen receptor (Homo sapiens) (UniProt P10275). Nature of the assay: qHTS assay to identify small molecule antagonists of the androgen receptor (AR) signaling pathway (AID 743035; active means well fitted inhibition curve with a large enough effect in the signal ratio in the repeat runs, not every such curve was filed as active; the % refers to the signal ratio). Conditions: HEK293 AR-UAS-bla, R1881-stimulated, beta-lactamase FRET, 16 h; series mostly up to 58.5 µM. An outline of the steps: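 Cell line: GeneBLAzer AR-UAS-bla GripTite (HEK293). Stimulus: R1881 added after compound. Exposure: 16 h, 37C, 5% CO2. Readout: LiveBLAzer B/G FRET fluorescence after 2 h at room temperature.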
Sequence of Androgen receptor (Homo sapiens) (P10275 whole entry, looked up): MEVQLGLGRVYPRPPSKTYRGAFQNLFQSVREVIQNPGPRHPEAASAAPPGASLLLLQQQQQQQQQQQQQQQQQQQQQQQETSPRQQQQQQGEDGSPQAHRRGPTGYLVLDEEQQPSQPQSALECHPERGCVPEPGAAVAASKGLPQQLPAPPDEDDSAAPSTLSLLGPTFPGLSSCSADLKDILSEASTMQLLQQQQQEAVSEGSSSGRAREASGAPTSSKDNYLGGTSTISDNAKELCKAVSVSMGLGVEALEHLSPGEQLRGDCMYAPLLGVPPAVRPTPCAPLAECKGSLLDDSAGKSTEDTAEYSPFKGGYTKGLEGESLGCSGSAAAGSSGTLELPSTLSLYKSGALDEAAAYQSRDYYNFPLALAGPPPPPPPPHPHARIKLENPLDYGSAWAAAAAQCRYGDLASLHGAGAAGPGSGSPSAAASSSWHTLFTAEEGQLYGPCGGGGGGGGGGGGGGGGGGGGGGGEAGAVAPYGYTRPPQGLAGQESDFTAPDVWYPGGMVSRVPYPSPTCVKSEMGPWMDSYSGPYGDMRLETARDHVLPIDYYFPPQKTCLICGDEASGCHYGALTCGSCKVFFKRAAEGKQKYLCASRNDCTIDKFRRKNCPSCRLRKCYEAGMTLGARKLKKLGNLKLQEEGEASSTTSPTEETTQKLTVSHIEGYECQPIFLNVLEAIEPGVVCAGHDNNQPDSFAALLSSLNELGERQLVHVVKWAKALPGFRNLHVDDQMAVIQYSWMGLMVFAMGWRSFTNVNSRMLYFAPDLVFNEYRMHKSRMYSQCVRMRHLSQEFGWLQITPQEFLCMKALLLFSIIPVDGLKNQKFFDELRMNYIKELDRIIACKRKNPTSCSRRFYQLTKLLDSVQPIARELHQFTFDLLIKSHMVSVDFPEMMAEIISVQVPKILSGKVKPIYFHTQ

Assay [17] has the same target. Nature of the assay: qHTS assay to identify small molecule agonists of the androgen receptor (AR) signaling pathway (AID 743036; active means well fitted activation curve with a large enough effect in the signal ratio in the repeat runs, with a control signal flat, not every such curve was filed as active; the % refers to the signal ratio). The settings on record: HEK293 AR-UAS-bla GripTite, beta-lactamase FRET ratio, 16 h; series mostly up to 62.4 µM. Summed up:
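Fluorescence from a beta-lactamase FRET substrate served as read-out in AR-UAS-bla GripTite HEK293 cells. Cells were treated with DMSO-dissolved compounds for 16 h at 37C, then with LiveBLAzer B/G substrate for 2 h at room temperature.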

The target is the same in assay [18]. In words: qHTS assay to identify small molecule agonists of the androgen receptor (AR) signaling pathway using the MDA cell line (AID 743040; further: nearly all actives have a fitted effect of over 20% in size). The settings on record: MDA-kb2 AR-luc cells, MMTV luciferase, 16 h, active compounds read high; series mostly up to 70.3 µM. An outline of the steps: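 MDA-kb2 breast carcinoma cells carrying MMTV-luciferase (responsive to AR and GR), plated 5 h then treated 16 h with compounds at 37C, 0% CO2. Read-out was ONE-Glo luminescence after 30 min at room temperature.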

Assay [19] has the same target. In words: qHTS assay to identify small molecule antagonists of the androgen receptor (AR) signaling pathway using the MDA cell line (AID 743042; further: nearly all actives have a fitted effect of over 55% in size). Conditions: MDA-kb2 AR-luc, MMTV luciferase, R1881 antagonist, 16 h; series mostly up to 70.3 µM. An outline of the steps:
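MDA-kb2 breast carcinoma cells carrying MMTV-luciferase (AR/GR responsive) were co-treated with compounds and the agonist R1881 for 16 h at 37C. Inhibition read as ONE-Glo luminescence; CellTiter-Fluor fluorescence measured in parallel for cytotoxicity.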

Records with an inconclusive call do not appear. Active and inactive are the calls of the source. Unless noted, the call rests on the fitted dose curve; in most records, active means well fitted curve in the direction sought with a large enough effect in the repeat runs; inconclusive means weak or mixed curves; inactive means no such curve, though single readings can be large; an effect the other way counts as inactive or inconclusive.

For the molecule `NC(=O)NNC(N)=O`, the Potency entry in [1], in assay [2], in [3], in assay [4], in assay [7] and in assay [8] was “inactive” throughout. The Potency entry in assay [9], in assay [10], in assay [11] and in [12] was “inactive” throughout. Besides, the molecule was called inactive (in [5]; in assay [6]; in assay [13]; in assay [14]; with Aromatase (Homo sapiens)).
For `CC(=O)Nc1ncc([N+](=O)[O-])s1`, the Potency result in [1], in assay [2], in [3], in assay [4], in assay [15] and in assay [8] was “inactive” in each case. For the same molecule, the Potency result in assay [9], in [10], in assay [11] and in [12] was “inactive” in each case. In addition, the result (in assay [6]; in [13]; in [14]; with Aromatase (Homo sapiens)) was inactive.
Consider `O=C1CC[C@H](C(=O)N2CCCCC2)N1`, for which the Potency entry in assay [1], in assay [2], in [3], in assay [4], in [11] and in assay [12] was “inactive” each time. In addition, the result (in assay [5]; in [6]; in [13]; with Aromatase (Homo sapiens)) was inactive.
Turning to `CC(C)(CO)[C@@H](O)C(=O)NCCCO`, the Potency result in assay [1], in assay [2], in assay [3], in [4], in assay [9] and in assay [10] was “inactive” each time. In addition, the Potency entry in assay [11] and in assay [12] was “inactive” in each case. In addition, the result (in [5]; in assay [6]; in [13]; in [14]; in the assay with Aromatase (Homo sapiens)) was inactive.
`CCC(=O)c1ccc(O)cc1`: the Potency result in assay [1], in assay [2], in assay [3], in assay [4], in assay [15] and in assay [8] was “inactive” throughout. For the same molecule, the Potency entry in assay [9], in assay [10], in assay [11] and in [12] was “inactive” each time. The result (in assay [6]; in assay [13]; in [14]; with Aromatase (Homo sapiens)) was inactive.
For the molecule `N#CCCOCCOCCC#N`, the Potency entry in assay [1], in assay [2], in [4], in assay [15], in assay [7] and in assay [8] was “inactive” throughout. Further, the Potency entry in assay [9], in [10], in assay [11] and in [12] was “inactive” each time. Further, the Potency in [3] was 61.1 µM (active). Also, the result (in assay [6]; in assay [13]; in assay [14]; with Aromatase (Homo sapiens)) was inactive.
For the molecule `C1=CCC(c2ccccc2)CC1` (stereo unspecified), the Potency result in assay [1], in assay [7], in assay [8] and in assay [10] was “inactive” throughout. For the same molecule, the Potency in assay [2] was 61.1 µM (active); in assay [3] it was 30.6 µM (active); in [4] it was 54.5 µM (active). In addition, the call (in assay [5]; in [6]; in assay [14]; with Aromatase (Homo sapiens)) was inactive.
On to `COc1cc2c(Nc3ccc(Br)cc3F)ncnc2cc1OCC1CCN(C)CC1`, for which the Potency in [1] was 23.9 µM (active); in assay [2] it was 5.31 µM (active); in assay [3] it was 5.96 µM (active); in [4], 6.68 µM (active); in assay [7], 5.31 µM (active). In addition, the outcome (in assay [5]; in assay [6]; with Aromatase (Homo sapiens)) was inactive. Moreover, the Potency result in [9] and in assay [12] was “inactive” throughout.
On to `C=CCOCC(O)CCl` (stereo unspecified), for which the Potency result in [1], in assay [2], in assay [3], in [4], in [16] and in assay [15] was “inactive” in each case. Further, the Potency result in assay [7], in [8], in [9], in assay [10], in assay [11] and in assay [12] was “inactive” in each case. In addition, the result in [17], in assay [18], in assay [6], in assay [19], in assay [13] and in assay [14] was inactive. Also, in the assay with Aromatase (Homo sapiens), the result was inactive.
Consider `NC(Cc1c[nH]c2ccccc12)C(=O)O` (stereo unspecified), for which the Potency result in assay [1], in assay [2], in assay [3], in [4], in [8] and in [10] was “inactive” throughout. Besides, the molecule was called inactive (in assay [5]; in assay [6]; in assay [14]; with Aromatase (Homo sapiens)).
